Source: PubChem
The list is not random: actives were taken first. Their share in the collection is about 3.3%.
PI4K2A block – qHTS for small molecular inhibitors of PI4K2A | Phosphatidylinositol 4-kinase type 2-alpha (Homo sapiens), Q9BTU6 | purified PI4K2A, ADP-Glo luminescence, 1 h; stronger effect = lower value | activity change, negative = inhibition, % at 76.9 µM | actives 0.13% (n = 420,000) | AID 1346378, 2018; in the data active = activity change below about -50%; inconclusive = mostly about -30% to -49%;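 note: -100% = wells without enzyme as full effect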
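In this quantitative HTS, ADP production by PI4K2A was quantified luminescently after 1 h at ambient temperature; 100 microM adenosine served as plate-quality control.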
D3 antag – qHTS of D3 Dopamine Receptor Antagonist: qHTS | D(3) dopamine receptor (Homo sapiens), P35462 | D3R cells, DiscoveRx beta-arrestin luminescence, antagonist mode; stronger effect = lower value | max response, negative = inhibition, % | actives 2.5% (n = 360,000) | AID 652054, 2013; in the data active = max response below about -50%; inconclusive = no clear call, values can overlap the other calls; note: % is set by controls: 0 for no effect and ±100 for the full control effect
Target sequence (P35462 whole entry, looked up): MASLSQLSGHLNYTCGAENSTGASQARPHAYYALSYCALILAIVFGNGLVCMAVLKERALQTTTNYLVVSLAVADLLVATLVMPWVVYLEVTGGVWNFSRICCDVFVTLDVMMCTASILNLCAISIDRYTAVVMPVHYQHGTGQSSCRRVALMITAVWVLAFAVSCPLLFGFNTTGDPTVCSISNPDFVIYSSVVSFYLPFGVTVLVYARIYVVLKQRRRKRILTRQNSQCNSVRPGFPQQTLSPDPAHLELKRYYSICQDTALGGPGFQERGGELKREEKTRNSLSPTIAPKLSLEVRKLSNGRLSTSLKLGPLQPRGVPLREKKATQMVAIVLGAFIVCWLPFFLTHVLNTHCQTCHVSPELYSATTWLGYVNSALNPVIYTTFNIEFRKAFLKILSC
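Cells expressing the human receptor were seeded at 1500 cells/well, incubated overnight at 37 degrees C in 5% CO2, then exposed to library compounds with dopamine controls for 90 minutes at 37 degrees C before luminescent detection.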
PI5P4Ka inh – qHTS for Inhibitors of phosphatidylinositol 5-phosphate 4-kinase (PI5P4K); max response, %; Phosphatidylinositol 5-phosphate 4-kinase type-2 alpha (Homo sapiens), P48426; AID 652105, 2013; PI5P4Kalpha enzyme, ADP-Glo luminescence, 60 min; stronger effect = lower value; actives 1.2% (n = 330,000); active = max response of -50% or lower; inconclusive = between -30% and -50%; inactive = -30% or higher; note: value at the top dose of about 77 µM; % is set by controls: 0 for no effect and ±100 for the full control effect
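ADP-Glo luminescence end-point read after a 60 min room-temperature kinase reaction of PI5P4Kalpha plus substrate, initiated with ATP at 5 microM final. Buffer: 0.038 M HEPES pH 7.4, EGTA, 0.1% CHAPS, 5% DMSO.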
D3 ag – qHTS of D3 Dopamine Receptor Agonist: qHTS. actives 0.58% (n = 410,000). D(3) dopamine receptor (Homo sapiens), P35462. D3R DiscoveRx beta-arrestin cells, luminescence, 90 min. max activation, %; in the data active = max activation above about 30%; note: 0% is about no effect
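Agonist mode: compounds and dopamine controls were applied to plated cells for 90 min at 37 degrees C after an overnight attachment at 1500 cells/well. Luminescent read-out followed 30 - 60 minutes at room temperature with DiscoveRx detection reagent.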
LDHA inh – qHTS assay for inhibitors of human lactate dehydrogenase | L-lactate dehydrogenase A chain (Homo sapiens), P00338 | purified LDHA, NADH/diaphorase-resazurin fluorescence; stronger effect = lower value | activity change, % (values are at about 110 or 230 µM) | actives 0.15% (n = 480,000) | AID 1347041, 2019; in the data active = activity change below about -30%; inconclusive = mostly about -25% to -30%;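 note: plate controls were DMSO wells for no effect and wells without enzyme for full effect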
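Human LDH5 at 2 nM final in Tris HCl pH 7.4 with 0.06 mM NADH and 0.2 mM pyruvate, reacted 5 minutes at room temperature. Remaining NADH coupled via diaphorase/resazurin; resorufin fluorescence read at 0 and 20 minutes, normalized to enzyme-free and DMSO wells.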
* = called active by the depositor; ? = inconclusive; . = no result shown; ! = a repeat was not active.

SMILES	PI4K2A block	D3 antag	PI5P4Ka inh	D3 ag	LDHA inh
Cc1cc2c(C)nc(N/N=C/c3ccc(F)cc3)nc2o1	-3.3	-55.7*	0.0	3.3	2.0
CC(C)c1ccc(CN2CCC(C(=O)NCc3cccnc3)CC2)cc1	5.2	-83.4*	0.5	-5.2	-7.6
Cc1occc1-c1nc(-c2ccc(Cl)cc2)no1	.	.	.	.	3.8
COc1ccc(/C=C2/SC(=S)N(CC(=O)O)C2=O)cc1OCc1ccc(Cl)cc1	-10.2	1.0	-11.5	-1.4	-1.3
CC1(C)CC(=O)C2=C(C1)OC1=C(C(=O)CC(C)(C)C1)C2c1ccc(O)c([N+](=O)[O-])c1	-0.2	0.4	7.3	-0.2	-2.4
CC(C)=CCN1CCN(C/C(Cl)=C/c2ccccc2)CC1CCO (stereo not given)	0.1	-62.8*	5.2	-19.5	-3.6
CCCCCCCCNCCS(=O)(=O)NCc1ccccc1OC	0.6	-60.1*	8.7	-32.0	2.2
Fc1ccc(CN2CCC(NCC3CNc4ccnn4C3)CC2)cc1 (stereo not given)	.	.	.	.	-1.5
CCOC(=O)N=S(N)(=O)c1ccccc1 (stereo not given)	3.2	15.6	.	32.2*	-10.4
Cc1c(C(=O)NC(C)CN2CCCCC2)oc2ccccc12 (stereo not given)	-3.3	-77.1*	.	-54.2	1.3
COc1ccc(-c2nnc(SCC(=O)Nc3ccc(S(=O)(=O)Nc4cc(C)nc(C)n4)cc3)n2-c2ccc(OC)cc2)cc1	-1.1	.	.	.	.
Cc1ccccc1CN1CCN(CC2CC3C=CC2C3)CC1 (stereo not given)	-7.5	-65.8*	0.1	-16.9	?
Oc1c(Br)cc(Br)cc1C=NCc1ccc(F)cc1	-29.8	-66.5*	?	-32.1	1.2
CCc1c(C(C)=O)oc2ccccc12	.	.	.	.	-2.8
Cc1ccc2sc(N(Cc3cccnc3)C(=O)C3=COCCO3)nc2c1C	.	.	.	.	12.0
O=C(O)c1ccccc1N=Nc1ccc(O)cc1	-4.7	-71.0*	-17.4	-51.6	-2.8
CCOc1ccc2[nH]c(SCC(=O)OC)c([N+](=O)[O-])c2c1	0.4	-53.4*	1.8	-12.6	6.2
Cc1ccc2cc(CN(CC(C)C)C(=O)c3ccco3)c(=O)[nH]c2c1	.	.	.	.	14.0
CCN=c1scc(C)n1/N=C/c1ccc(O)c(O)c1O	-12.0	-7.2	-50.6*	8.7	35.4
CC(C)OC(=O)/C(C#N)=C/c1c[nH]c2ccccc12	4.7	5.5	1.3	-4.3	-32.5*!
CCN(CC)c1ccc2cc(-c3nc(-c4ccc(OC)cc4)cs3)c(=O)oc2c1	-5.1	102.1	7.0	33.0*	0.1
CCCN1C(SCC(=O)N2CCCCCC2)=NS(=O)(=O)c2ccccc21	.	.	.	.	-0.7
CCOC(=O)C1CCCN(Cc2ccc(OC)c(OCc3ccccc3)c2)C1 (stereo not given)	5.6	-83.8*	-1.6	-27.6	-17.2
CCOc1ccc(S(=O)(=O)N(CC(=O)N2CCc3ccccc32)Cc2ccco2)cc1	0.0	-66.2*	-2.8	-1.1	-3.0
COc1cc(-c2nc3c(s2)CN(C(C(=O)O)c2c[nH]c4cc(F)ccc24)CC3)cc(OC)c1OC (stereo not given)	.	.	.	.	1.6
SMILES	PI4K2A block	D3 antag	PI5P4Ka inh	D3 ag	LDHA inh
CCn1cc(C(=O)NCC2CCCO2)c(=O)c2cc(S(=O)(=O)N(C)C)ccc21 (stereo not given)	-6.0	13.8	0.1	5.4	-5.2
O=C(Nc1cccc(Cl)c1)Nc1nnc([C@@H]2C[C@H](O)[C@@H](CO)O2)s1	-11.9	-0.8	-4.9	-6.5	-14.7
Nc1ncnc2c1ncn2[C@@H]1O[C@H](CNC(=O)[C@H](N)Cc2cscn2)[C@@H](O)[C@H]1O	-10.9	-83.8*	-3.2	-1.7	-4.6
Cc1cccc(C(=O)NC(=S)Nc2ccccc2C(F)(F)F)c1	1.0	-28.9	2.0	-1.0	2.1
Cc1ccc(S(=O)(=O)NC(CC(=O)O)c2ccco2)cc1 (stereo not given)	0.5	-14.5	.	-8.8	-11.3
Brc1ccc(CSc2ccc(-c3ccccn3)nn2)cc1	.	.	.	.	-31.1*
COc1ccc(OC)c(NC(=O)CSc2nnnn2C2CCCC2)c1	-1.7	2.4	-8.5	35.9*	-4.3
Nn1c(SCc2ncc(-c3ccc(Cl)cc3)o2)nnc1-c1ccc(F)cc1	.	.	.	.	-21.5
O=C(NCCC(=O)N1CCN(c2ncccn2)CC1)c1ccc(Cl)cc1	.	.	.	.	-3.9
O=C(NCc1cc(C(F)(F)F)ccc1Cl)c1cccc2c1C(=O)c1ccc(N3CCC(Cc4ccccc4)CC3)cc1S2(=O)=O	0.5	5.3	-8.5	46.5*	-2.9
COc1ccccc1CN1C2CCCC1CC(NC(=O)/C=C/c1ccccc1)C2 (stereo not given)	4.9	-64.5*	3.1	-16.4	-10.5
COc1cc(/C=N/Nc2ccc(S(N)(=O)=O)cc2[N+](=O)[O-])cc(OC)c1O	-27.6	-24.7	1.5	-17.6	-2.1
COc1ccc(CCN(C)Cc2ccc(OCc3ccccc3)c(OC)c2)cc1OC	11.3	?	.	-24.3	-31.5*
CC(C)(C)C1CCC(N2CCN(c3ccccc3)CC2)CC1 (stereo not given)	-0.3	-53.3*	4.7	1.1	-9.1
O=c1oc2cc(Oc3c([N+](=O)[O-])cc(C(F)(F)F)cc3[N+](=O)[O-])ccc2c2c1CCCC2	10.2	-89.9*	-20.9	6.5	-1.9
CCc1nnc(NC(=O)c2cc(C)nc3ccc(C)cc23)s1	.	.	.	.	-16.2
COc1ccc(COCC(O)CN2CCCCC2)cc1OC (stereo not given)	1.9	8.3	2.8	0.2	1.1
CCCCCCCC/C=C/C(=O)O	3.2	.	.	.	.
Cc1ccccc1C(=O)NC1CCCCN(Cc2cccc(F)c2)C1=O (stereo not given)	-4.4	.	.	.	.
CSc1ccc2c(c1)N(CCC1CCCCN1C)c1ccccc1S2 (stereo not given)	3.4	-88.9*	20.1	-81.5	-3.9
CCC(C(=O)NCCc1ccccn1)c1ccccc1 (stereo not given)	.	.	.	.	5.8
Cc1ccccc1OC1(C)CCN(Cc2ccc3ccccc3c2)C1 (stereo not given)	1.4	-10.8	22.5	-9.1	-0.8
COc1ccccc1/C=C(/C#N)C(=O)Nc1ccccc1C(=O)O	.	.	.	.	1.3
O=[N+]([O-])c1cc2cccnc2c2ncccc12	-5.9	-12.3	-3.9	-6.6	-11.6
O=C(O)c1ccccc1NS(=O)(=O)c1cccc(NS(=O)(=O)c2cc(Br)ccc2Br)c1	-2.1	23.5	-25.3	5.3	-6.4
COc1ccccc1-c1c(C(F)(F)F)oc2cc(OC(C)C(=O)OC(C)C)ccc2c1=O (stereo not given)	.	.	.	.	21.2
